In PubChem BioAssay (Tox21):
Results filed as inconclusive are left out. The source made the active and inactive calls. Unless noted, calls come from the whole dose curve; as a rule, active = well fitted curve in the direction sought with a large enough effect in the repeat runs; inconclusive = weak or mixed curves; inactive = no such curve, though single readings can be large; an effect the other way counts as inactive or inconclusive.

Columns and labels:
[1] = qHTS assay to identify small molecule agonists of H2AX (AID 1224845; active = well fitted activation curve with a large enough effect in the signal ratio in the repeat runs, not every such curve was filed as active; the % refers to the signal ratio)
Outline: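 Phospho-H2AX Ser139 measured by HTRF (ex 320 nm; em 665 and 620 nm) after 24 hr antibody incubation. Compounds, 15 concentrations, 0.76% DMSO, were applied to CHO-K1 cells for 3hr at 37C before lysis.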

[2] = qHTS assay to identify small molecule antagonists of the estrogen related receptor (ERR) signaling pathway from Tox21 library (AID 1224848); note: nearly all actives have a fitted effect of over 50% in size; note: potency is the fitted concentration of half-maximal effect
Outline: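 ERR cell line, 2,000 cells/well. 6 h settle, then compound (DMSO) added; 18 h at 37 C; ONE-Glo luminescence after 30 min RT.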

[3] = qHTS assay to identify small molecule agonists of the estrogen related receptor (ERR) signaling pathway from Tox21 library (AID 1224849; calls by dose curve; note: nearly all actives have a fitted effect of over 15% in size)
Outline: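 Luminescent agonist read-out (One-Glo, 30-minute room-temperature incubation) following 18-hour compound treatment at 37 C of the ERR cell line, which had been plated 6 hours before dosing.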

[4] = qHTS RealTime-Glo MT Cell Viability Assay in HepG2 cells - 24 hour (AID 1224867); note: nearly all actives have a fitted effect of over 50% in size
Outline: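 Tox21 10K library screened in qHTS format on HepG2 cells carrying RealTime-Glo reagents. Compounds were added after a 5 h preincubation, and the luminescent signal from continuous culture was measured repeatedly during 40 h treatment.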

[5] = qHTS RealTime-Glo MT Cell Viability Assay in HEK293 cells - 32 hour (AID 1224868); note: nearly all actives have a fitted effect of over 50% in size; note: potency is the fitted concentration of half-maximal effect; for activity change, negative = cytotoxic: top concentration of the series differs between compounds
Outline: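 Luminescence generated by NanoLuc from substrate produced by living HEK293 cells served as the viability signal. Each value reflects the reading at its stated time point during continuous 40 h compound exposure at 37 C.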

[6] = A CellTox Green Cytotoxicity Assay to monitor cytotoxicity in HEK293 cells - 0 hour (AID 1224869); note: nearly all actives have a fitted effect of over 50% in size
Outline: (§1)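 Fluorescence from a DNA-binding dye excluded by viable cells was measured repeatedly in the same HEK293 wells (600 cells/well) during continuous compound exposure at 37 C. Each assay gives one read point: 0, 8, 16, 24, 32 or 40 h.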

[7] = qHTS RealTime-Glo MT Cell Viability Assay in HepG2 cells - 40 hour (AID 1224870); note: nearly all actives have a fitted effect of over 50% in size
Outline: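 Real-time viability: cells seeded at 600 per well together with NanoLuc and cell-permeant prosubstrate, compounds added after 5 h incubation. Luminescence tracked at 0, 8, 16, 24, 32 and 40 h of exposure.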

[8] = A CellTox Green Cytotoxicity Assay to monitor cytotoxicity in HEK293 cells - 40 hour (AID 1224871); note: nearly all actives have a fitted effect of over 45% in size; note: potency is the fitted concentration of half-maximal effect
Outline: as §1

[9] = qHTS assay to identify small molecule agonists of the hypoxia (HIF-1) signaling pathway (AID 1224846; active = well fitted activation curve with a large enough effect in the signal ratio in the repeat runs, not every such curve was filed as active; the % refers to the signal ratio)
Outline: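 Compounds added to ME-180 cells carrying hypoxia-response-element beta-lactamase reporter (0.5% dialyzed FBS, 5 h preplating), 17 h at 37C; agonist activity detected by CCF4-AM B/G FRET read-out.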

[10] = qHTS assay to identify small molecule agonists of H2AX - cell viability counter screen (AID 1224847; calls by dose curve; note: top concentration of the series differs between compounds; nearly all actives have a fitted effect of over 30% in size)
Outline: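 We seed wild-type CHO-K1 cells overnight, treat them for 3 hr at 37C with compounds in 15-concentration series, and quantify remaining viability by CellTiter-Glo luminescence.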
% is set by controls: 0 for no effect and ±100 for the full control effect.

CC(C)C[C@@H](N)C(=O)O
inactive: activation (H2AX phosphorylation) [1] -1.49% [at 31.6 µM] | activity, negative = inhibition [2] 12.8% [at 19 µM] | activity change, positive = activation [3] 7.21% [at 19 µM] | activity change, negative = cytotoxicity [4] 3.14% [at 15.8 µM] | activity change, negative = cytotoxic [5] 5.13% [at 15.8 µM] | cytotoxicity [6] -0.288% [at 15.8 µM] | activity change, negative = cytotoxic [7] 2.01% [at 15.8 µM] | cytotoxicity increase [8] -2.15% [at 15.8 µM]

O=[N+]([O-])c1cncn1CCN1CCOCC1
inactive: Potency [1] | outcome [4] | Potency [5] | outcome [6] | Potency [7] | Potency [8]

CC(=O)c1ccccc1[N+](=O)[O-]
inactive: outcome [9] | outcome [10] | Potency [2] | outcome [3] | outcome [4] | Potency [5] | outcome [6] | Potency [7] | Potency [8]

NCCCC[C@H](N[C@@H](CCc1ccccc1)C(=O)O)C(=O)N1CCC[C@H]1C(=O)O
inactive: Potency [1] | outcome [10] | outcome [4] | Potency [5] | Potency [7] | Potency [8]

CCOc1ccccc1OCC
inactive: outcome [9] | outcome [10] | Potency [2] | outcome [3] | outcome [4] | Potency [5] | outcome [6] | Potency [7] | Potency [8]

O=S(=O)(O)c1cccc(S(=O)(=O)O)c1
inactive: outcome [9] | outcome [10] | Potency [2] | outcome [3] | outcome [4] | Potency [5] | outcome [6] | Potency [7] | Potency [8]

C[N+]1(C)[C@@H]2CC(OC(=O)[C@H](CO)c3ccccc3)C[C@H]1[C@@H]1O[C@@H]12 (stereo partly specified)
inactive: Potency [1] | outcome [10] | outcome [6] | Potency [8]

CCN1C=CN(C)C1C (stereo unspecified)
inactive: outcome [9] | outcome [10] | Potency [2] | outcome [3] | outcome [4] | Potency [5] | outcome [6] | Potency [7] | Potency [8]

CC(C)(N)C#N
inactive: outcome [9] | outcome [10] | Potency [2] | outcome [3] | outcome [4] | Potency [5] | outcome [6] | Potency [7] | Potency [8]

CCC1C(=O)OCC1Cc1cncn1C (stereo unspecified)
inactive: Potency [1] | outcome [10] | outcome [4] | Potency [5] | Potency [7] | Potency [8]

COc1c(N2CCNC(C)C2)c(F)cc2c(=O)c(C(=O)O)cn(C3CC3)c12 (stereo unspecified)
inactive: outcome [9] | outcome [10] | outcome [4] | Potency [5] | outcome [6] | Potency [7] | Potency [8]

c1ccc(Cc2ccccc2)cc1
active: Potency [8] 34.7 µM
inactive: Potency [1] | outcome [10] | outcome [4] | Potency [5] | outcome [6] | Potency [7]

CCOc1ccc2nc(S(N)(=O)=O)sc2c1
inactive: outcome [9] | outcome [10] | outcome [4] | Potency [5] | outcome [6] | Potency [7] | Potency [8]

Clc1cc(Cl)cc(Cl)c1
inactive: Potency [1] | Potency [2] | outcome [3] | outcome [4] | Potency [5] | outcome [6] | Potency [7] | Potency [8]

NC(=O)NC1N=C([O][Al])NC1=O (stereo unspecified)
inactive: Potency [1] | outcome [4] | Potency [5] | Potency [7] | Potency [8]

NC(CCC(=O)O)C(=O)O (stereo unspecified)
inactive: outcome [9] | outcome [10] | outcome [4] | Potency [5] | Potency [7] | Potency [8]

Nc1ccn([C@@H]2O[C@H](CO)[C@@H](O)[C@@H]2O)c(=O)n1
inactive: outcome [9] | outcome [10] | Potency [2] | outcome [3] | outcome [4] | Potency [5] | outcome [6] | Potency [7] | Potency [8]

CCOC(=O)C(=O)CCCCCCl
inactive: Potency [1] | outcome [10] | outcome [4] | Potency [5] | outcome [6] | Potency [7] | Potency [8]

CC(C)(CCC(=O)O)C(=O)O
inactive: outcome [9] | outcome [10] | outcome [4] | Potency [5] | outcome [6] | Potency [7] | Potency [8]

CC(C)CCCO
inactive: outcome [9] | outcome [10] | outcome [4] | Potency [5] | Potency [7] | Potency [8]

O=C1c2ccccc2C(=O)c2cc(O)ccc21
inactive: outcome [9] | outcome [10] | outcome [4] | outcome [6] | Potency [7] | Potency [8]

CC1=NN(c2cccc(S(=O)(=O)O)c2)C(=O)C1
inactive: outcome [10] | Potency [2] | outcome [3] | outcome [4] | Potency [5] | outcome [6] | Potency [7] | Potency [8]

Cc1cc(C)c(N=Nc2c(O)c(S(=O)(=O)O)cc3cc(S(=O)(=O)O)ccc23)cc1C
inactive: activation [9] -0.827% [at 7.01 µM] | activity, negative = inhibition [2] -9.99% [at 8.39 µM] | activity change, positive = activation [3] -5.16% [at 8.39 µM] | activity change, negative = cytotoxicity [4] -1.15% [at 6.97 µM] | cytotoxicity [6] 0.859% [at 6.97 µM] | activity change, negative = cytotoxic [7] -8.96% [at 6.97 µM] | cytotoxicity increase [8] 18.5% [at 6.97 µM]

CC1=NN(c2cc(S(=O)(=O)O)ccc2Cl)C(=O)C1N=Nc1ccccc1 (stereo unspecified)
inactive: outcome [10] | outcome [4] | Potency [5] | outcome [6] | Potency [7] | Potency [8]

COc1cc2c(cc1OC)-c1cc3ccc(OC)c(OC)c3c[n+]1CC2
active: Potency [2] 24.6 µM | Potency [5] 49.4 µM
inactive: outcome [10] | outcome [3] | outcome [4] | outcome [6] | Potency [7] | Potency [8]

C=C(C)C(=O)OCCOCCOCCOCCOC(=O)C(=C)C
inactive: outcome [10] | outcome [4] | outcome [6] | Potency [7] | Potency [8]

CCO[Si](OCC)(OCC)c1ccccc1
inactive: outcome [9] | Potency [2] | outcome [3] | outcome [4] | Potency [5] | Potency [7] | Potency [8]
